From PubChem BioAssay AID1159580 (chemical genetic matrix, 2015)
Out of some 5,500 compounds screened, about 2,000 (36%) were called active. Roughly 18% stayed inconclusive and do not appear here. Rule as the data show it: active = normalized growth mostly below about 0.91 (no sharp cut-off); inconclusive = no clear call, values can overlap the other calls; inactive = mostly above about 0.92. This is one part of the list.

Assay: chemical genetic growth profiling, strain panel (AID 1159580);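 also: tested at 20 µM; growth read once vehicle control cultures reached saturation at 30 °C; 1 = growth at the plate median or of vehicle wells; lower values mean less growth of the strain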
Settings: growth OD

Measured: normalized growth

O=C1C=C2C(=CCOC2O)O1 (stereo unspecified)
active: S. cerevisiae deletion strains, locus YKL009W, strain mrt4, active compounds read low 0.714 | S. cerevisiae deletion strains, locus YKL068W, active compounds read low 0.904 | S. cerevisiae deletion strains, locus YKL085W, strain MDH1 (second series), active compounds read low 0.868 | S. cerevisiae deletion strains, locus YKL085W, strain MDH1, active compounds read low 0.868 | S. cerevisiae deletion strains, locus YKL160W, strain elf1, active compounds read low 0.736 | S. cerevisiae deletion strains, locus YKL190W, strain CNB1, active compounds read low 0.834 | S. cerevisiae deletion strains, locus YKR001C, strain vps1, active compounds read low 0.541 | S. cerevisiae deletion strains, locus YKR026C, strain gcn3, active compounds read low 0.795 | S. cerevisiae deletion strains, locus YKR091W, strain srl3, active compounds read low 0.885 | S. cerevisiae deletion strains, locus YLL001W, strain dnm1, active compounds read low 0.691 | S. cerevisiae deletion strains, locus YLL026W, active compounds read low 0.769 | S. cerevisiae deletion strains, locus YLL041C, strain sdh2, active compounds read low 0.84 | S. cerevisiae deletion strains, locus YLR027C, strain aat2, active compounds read low 0.727 | S. cerevisiae deletion strains, locus YLR039C, strain RIC1, active compounds read low 0.292 | S. cerevisiae deletion strains, locus YLR113W, strain HOG1, active compounds read low 0.708 | S. cerevisiae deletion strains, locus YLR221C, strain rsa3, active compounds read low 0.716 | S. cerevisiae deletion strains, locus YLR258W, strain gsy2, active compounds read low 0.794 | S. cerevisiae deletion strains, locus YLR262C, strain YPT6 (second series), active compounds read low 0.337 | S. cerevisiae deletion strains, locus YLR262C, strain YPT6, active compounds read low 0.231 | S. cerevisiae deletion strains, locus YLR268W, strain sec22, active compounds read low 0.794 | S. cerevisiae deletion strains, locus YLR320W, strain mms22, active compounds read low 0.701 | S. cerevisiae deletion strains, locus YLR330W, strain CHS5, active compounds read low 0.87 | S. cerevisiae deletion strains, locus YLR342W, strain FKS1 (second series), active compounds read low 0.774 | S. cerevisiae deletion strains, locus YLR342W, strain FKS1, active compounds read low 0.72 | S. cerevisiae deletion strains, locus YLR370C, strain arc18, active compounds read low 0.697 | S. cerevisiae deletion strains, locus YLR384C, strain iki3, active compounds read low 0.789 | S. cerevisiae deletion strains, locus YLR418C, strain cdc73, active compounds read low 0.62 | S. cerevisiae deletion strains, locus YML120C, strain ndi1, active compounds read low 0.76 | S. cerevisiae deletion strains, locus YML124C, strain tub3, active compounds read low 0.918 | S. cerevisiae deletion strains, locus YMR058W, strain fet3, active compounds read low 0.328 | S. cerevisiae deletion strains, locus YMR125W, strain sto1, active compounds read low 0.729 | S. cerevisiae deletion strains, locus YMR129W, active compounds read low 0.836 | S. cerevisiae deletion strains, locus YMR205C, strain PFK2, active compounds read low 0.722 | S. cerevisiae deletion strains, locus YMR223W, strain ubp8, active compounds read low 0.801 | S. cerevisiae deletion strains, locus YMR231W, strain pep5, active compounds read low 0.0886 | S. cerevisiae deletion strains, locus YMR263W, strain SAP30, active compounds read low 0.852 | S. cerevisiae deletion strains, locus YMR307W, strain GAS1, active compounds read low 0.302 | S. cerevisiae deletion strains, locus YNL067W, strain RPL9B, active compounds read low 0.689 | S. cerevisiae deletion strains, locus YNL071W, strain lat1, active compounds read low 0.654 | S. cerevisiae deletion strains, locus YNL128W, strain TEP1, active compounds read low 0.798 | S. cerevisiae deletion strains, locus YNL153C, strain GIM3, active compounds read low 0.664 | S. cerevisiae deletion strains, locus YNL183C, strain NPR1, active compounds read low 0.825 | S. cerevisiae deletion strains, locus YNL209W, strain ssb2, active compounds read low 0.761 | S. cerevisiae deletion strains, locus YNL233W, strain BNI4, active compounds read low 0.81 | S. cerevisiae deletion strains, locus YNL248C, strain rpa49, active compounds read low 0.701 | S. cerevisiae deletion strains, locus YNL298W, strain CLA4, active compounds read low 0.842 | S. cerevisiae deletion strains, locus YNL307C, strain MCK1, active compounds read low 0.748 | S. cerevisiae deletion strains, locus YNL322C, strain KRE1, active compounds read low 0.815 | S. cerevisiae deletion strains, locus YNR049C, strain mso1, active compounds read low 0.812 | S. cerevisiae deletion strains, locus YNR052C, strain pop2, active compounds read low 0.83 | S. cerevisiae deletion strains, locus YOR001W, strain rrp6, active compounds read low 0.638 | S. cerevisiae deletion strains, locus YOR069W, strain VPS5, active compounds read low 0.862 | S. cerevisiae deletion strains, locus YOR070C, strain gyp1, active compounds read low 0.794 | S. cerevisiae deletion strains, locus YOR080W, strain dia2, active compounds read low 0.864 | S. cerevisiae deletion strains, locus YOR083W, strain WHI5, active compounds read low 0.662 | S. cerevisiae deletion strains, locus YOR106W, strain vam3, active compounds read low 0.522 | S. cerevisiae deletion strains, locus YOR136W, strain idh2, active compounds read low 0.896 | S. cerevisiae deletion strains, locus YOR184W, strain ser1, active compounds read low 0.719 | S. cerevisiae deletion strains, locus YOR265W, strain rbl2, active compounds read low 0.792 | S. cerevisiae deletion strains, locus YOR270C, strain vph1, active compounds read low 0.506 | S. cerevisiae deletion strains, locus YOR290C, strain snf2, active compounds read low 0.86 | S. cerevisiae deletion strains, locus YPL051W, strain arl3, active compounds read low 0.607 | S. cerevisiae deletion strains, locus YPL055C, strain LGE1, active compounds read low 0.601 | S. cerevisiae deletion strains, locus YPL078C, strain atp4, active compounds read low 0.615 | S. cerevisiae deletion strains, locus YPL106C, strain sse1, active compounds read low 0.542 | S. cerevisiae deletion strains, locus YPL240C, strain hsp82, active compounds read low 0.852 | S. cerevisiae deletion strains, locus YPL241C, strain CIN2, active compounds read low 0.921 | S. cerevisiae deletion strains, locus YPL256C, strain CLN2, active compounds read low 0.809 | S. cerevisiae deletion strains, locus YPR141C, strain kar3, active compounds read low 0.898 | S. cerevisiae deletion strains, locus YPR163C, strain tif3, active compounds read low 0.823 | S. cerevisiae deletion strains, strain wtn01, active compounds read low 0.76 | S. cerevisiae strains, strain wild type, active compounds read low 0.78
inactive: S. cerevisiae deletion strains, locus YLR058C, strain SHM2, active compounds read low 0.927 | S. cerevisiae deletion strains, locus YLR102C, strain apc9, active compounds read low 0.96 | S. cerevisiae deletion strains, locus YLR357W, strain rsc2, active compounds read low 0.862 | S. cerevisiae deletion strains, locus YLR371W, strain rom2, active compounds read low 0.945 | S. cerevisiae deletion strains, locus YML016C, strain PPZ1, active compounds read low 0.953 | S. cerevisiae deletion strains, locus YML032C, strain rad52, active compounds read low 0.92 | S. cerevisiae deletion strains, locus YMR078C, strain ctf18, active compounds read low 0.989 | S. cerevisiae deletion strains, locus YNL250W, strain rad50, active compounds read low 0.903 | S. cerevisiae deletion strains, locus YNL271C, strain bni1, active compounds read low 0.92 | S. cerevisiae deletion strains, locus YNL322C, strain KRE1 (second series), active compounds read low 0.911 | S. cerevisiae deletion strains, locus YOL006C, strain TOP1, active compounds read low 0.632 | S. cerevisiae deletion strains, locus YOL012C, strain htz1 0.714 | S. cerevisiae deletion strains, locus YOL147C, strain pex11, active compounds read low 0.984 | S. cerevisiae deletion strains, locus YOR061W, strain CKA2, active compounds read low 0.929 | S. cerevisiae deletion strains, locus YOR144C, strain elg1, active compounds read low 0.966 | S. cerevisiae deletion strains, locus YOR231W, strain MKK1, active compounds read low 0.877 | S. cerevisiae deletion strains, locus YOR316C, strain cot1, active compounds read low 0.951 | S. cerevisiae deletion strains, locus YPR119W, strain clb2, active compounds read low 0.965 | S. cerevisiae deletion strains, locus YPR167C, strain met16, active compounds read low 0.937
